# HCV inhibitor = qHTS Assay for Inhibitors of Hepatitis C Virus (HCV) | hit rate 3.4% among 340,000 | Potency, µM (top dose mostly 41.8 µM), for the others: at the top dose activity change, negative = inhibition, most hits filed as inhibitors | Huh7.5.1 HCVcc-Cre infection, luciferase reporter, 44 h; further: potency means the concentration at half of the fitted maximal effect; on the % scale 0 is the no-effect control and ±100 the full control effect
#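 HCVcc-Cre virus at an moi near 0.5 was added right after compound to cells cultured 4 h from seeding (1,000 cells/well). Luciferase activity was determined 44 h later, 15 min after substrate addition at RT.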
# Pf growth 48h = Primary qHTS for delayed death inhibitors of the malarial parasite plastid, 48 hour incubation; P. falciparum luciferase growth in erythrocytes, 48 h; Potency, µM (top dose mostly 28.7 µM), inactives show top-dose activity change, negative = inhibition, actives largely listed as inhibitors; hit rate 5.9% among 310,000; AID 504832, 2011; further: potency means the concentration at half of the fitted maximal effect; on the % scale 0 is the no-effect control and ±100 the full control effect
#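 First compound was added to culture medium, then infected red cells at 0.1% parasitemia and 2% hematocrit (final). After incubation at 37 C under 5% CO2, luciferase detection reagent was dispensed and light output recorded.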
# Pf growth 96h = Primary qHTS for delayed death inhibitors of the malarial parasite plastid, 96 hour incubation | P. falciparum luciferase reporter growth, 96 h | Potency, µM (doses to about 28.7 µM), for inactives: top-dose activity change, negative = inhibition, most hits filed as inhibitors | hit rate 6.9% among 320,000 | AID 504834, 2011; further: potency means the concentration at half of the fitted maximal effect; on the % scale 0 is the no-effect control and ±100 the full control effect
#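 Delayed-death screen, second-generation endpoint: infected erythrocytes, 2% hematocrit, 0.05% parasitemia final; 96 hours at 37 C, 5% CO2; luciferase detection reagent; luminescence decrease equals reduced growth.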
# Sm TGR inh = qHTS Assay for the Inhibitors of Schistosoma Mansoni Peroxiredoxins; Schistosoma mansoni thioredoxin glutathione reductase (TGR), Q962Y6; purified TGR, DTNB reduction, TNB absorbance 405 nm; Potency, µM (series often up to 114 µM), inactives show top-dose activity change, negative = inhibition, hits mostly inhibitors; hit rate 3% among 360,000; AID 485364, 2010; further: potency means the concentration at half of the fitted maximal effect; on the % scale 0 is the no-effect control and ±100 the full control effect; nearly all actives have a fitted effect of over 60% in size
#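 TGR 20 nM + NADPH 100 uM (dispensed conc.), cpd preinc 15 min RT; start with NADPH (500 uM addition) then DTNB (15 mM addition). Kinetic TNB absorbance, 405 nm filter. Four-parameter Hill fit across titration.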
# HCMV antiviral = qHTS Assay for inhibitors of the human cytomegalovirus (HCMV); HFF cells, HCMV-luciferase reporter, 72 h; stronger effect = lower value; activity change, negative = inhibition, % at 57.5 µM; hit rate 4.5% among 410,000; AID 1259415, 2018; in the data active means activity change below about -60%; inconclusive means no clear call, values can overlap the other calls; inactive means above about -39%; further: on the % scale 0 is the no-effect control and ±100 the full control effect
#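 Human foreskin fibroblasts infected with luciferase-reporter HCMV at MOI 1 PFU/cell, compounds at two doses. Luciferase measured 72 h post infection; normalized to buffer-only basal and Salinomycin (10uM) controls.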
# SARS PLP yeast = qHTS of Yeast-based Assay for SARS-CoV PLP. S. cerevisiae expressing SARS-CoV PLpro, growth rescue. Potency, µM (doses to about 32.9 µM), inactives show at the top dose activity, positive = growth rescue, most hits filed as activators. hit rate 0.19% among 330,000; calls by dose curve; further: potency means the concentration at half of the fitted maximal effect; 0% is about no effect; nearly all actives have a fitted effect of over 55% in size
# * = called active by the depositor; u = inconclusive; x = no result given; [ ] = remark or other dose. Most compounds without a hit are left out; they make up all but 15% or so of the library. Unless noted, the call rests on the fitted dose curve; in most records, active means well fitted curve in the direction sought with a large enough effect; inconclusive means small, poorly fitted or top-dose-only effect, or another doubt; inactive means no such curve, though single readings can be large; an effect the other way counts as inactive or inconclusive.
SMILES,HCV inhibitor,Pf growth 48h,Pf growth 96h,Sm TGR inh,HCMV antiviral,SARS PLP yeast
Cc1cccc(C(=O)Nc2cc(S(=O)(=O)N3CCOCC3)ccc2N2CCCC2)c1,u,u,u,-7%,3,0%
CCOc1ccc(-c2nc(C#N)c(N3CCN(C)CC3)o2)cc1,u,u,x,1%,-61*,0%
CCOC(=O)/C=C/C(=O)OCC(=O)Nc1c(Cl)cccc1Cl,5%,13µM*,-29%,20µM*,-27,-3%
CC1(C)Cc2c(C#N)c(N3CCN(C(=O)c4ccccc4Cl)CC3)nc(-c3ccco3)c2CS1,u,u,1.7µM*,3.5µM*,-4,-2%
Cc1noc(C)c1S(=O)(=O)N1CCCC(C(=O)NCC2CCCO2)C1 (stereo unspecified),10%,-3%,9.3µM*,0%,-13,1%
COc1ccccc1CNC(=O)c1oc2ccc(S(=O)(=O)N3CCCC3)cc2c1C,u,2.9µM*,209%,10%,x,3%
O=C(COC(=O)CCS(=O)(=O)c1ccccc1)Nc1ccc(N2CCCCC2)cc1,24%,65%,38%,-21%,0,5%
COc1ccc(NC(c2ccccc2)c2ccncc2)cc1 (stereo unspecified),-4%,-29%[0.00184 µM],-2%,40µM*,-2,-2%
COc1ccccc1N1CCN(S(=O)(=O)c2ccc(-c3ccno3)cc2OC)CC1,x,x,x,-7%,-17,x
CCN(Cc1nc(-c2ccc(OC)cc2)oc1C)S(=O)(=O)c1ccc(Cl)cc1,x,x,x,-6%,-22,x
O=C(c1ccc(Nc2cccc(C(F)(F)F)c2)nc1)N1CCCC1,-14%,u,17µM*,-11%,-19,-6%
CCOC(=O)Nc1sc(NS(=O)(=O)c2ccc(C)cc2)nc1C,8%,x,2%,u,0,-10%
Cc1noc(C)c1COc1ccccc1C(=O)N1CCN(S(=O)(=O)c2ccc(C(C)C)cc2)CC1,x,x,x,x,-75*,x
Cc1c(C(=O)N(C)CCCCN2CCOCC2)oc2c(F)cccc12,8%,-7%,u,-10%,99,-2%
COc1ccc(N2CCN(c3ncnc4c3nnn4Cc3ccccc3Cl)CC2)cc1,15%,3%,5.2µM*,1%,u,2%
Cc1ccc(CNC(=O)CSCc2ccccc2C)cc1,x,x,x,1%,u,x
COC(=O)c1ccc(CSc2ncnc3c2nnn3-c2ccc(F)cc2)o1,u,1µM*,20%,1%,15,-3%
CCS(=O)(=O)c1ncc(Cl)c(C(=O)Nc2ccc(S(=O)(=O)N(C)c3ccccc3)cc2)n1,u,-5%,-7%,0.5µM*,-101*,1%
COc1cc(Cl)cc(/C=C/c2ccc3ccccc3n2)c1OC(C)=O,u,15%,u,-13%,-12,6%
COC(=O)/C=C1\C(=O)N(c2nc3ccc(OC)cc3s2)C(=S)N1c1ccc(F)cc1,15%,18%,31%,-3%,x,0%
Cc1ccc(S(=O)(=O)c2nc(-c3ccccc3)oc2N2CCN(c3ccccc3)CC2)cc1,x,x,x,8%,-1,x
CCN1CCc2c(sc(-n3cccc3)c2C(C)NC(=O)Nc2ccccc2C)C1 (stereo unspecified),x,x,x,-35%,-67*,x
CCCCN(C)CC(O)Cn1cc(/C=C/C(=O)c2ccc(Br)cc2)c2ccccc21 (stereo unspecified),x,x,x,-4%,-107*,x
COc1ccc(C(=O)Nc2nc3nccc(-c4ccccc4)n3n2)cc1,u,-18%,u,4%,30,2%
COC(=O)c1sc(C(C)(C)C)cc1CS(=O)(=O)c1ccccn1,-7%,u,13µM*,0%,-9,1%
SMILES,HCV inhibitor,Pf growth 48h,Pf growth 96h,Sm TGR inh,HCMV antiviral,SARS PLP yeast
CC(C)Oc1ccc(CNC(=O)C2COc3ccccc3C2)cc1 (stereo unspecified),x,x,x,0%,41,x
CCN(CC)S(=O)(=O)c1cccc(C(=O)Nc2ccccc2C(=O)Nc2ccc(OC)cc2)c1,x,x,x,3%,-11,x
CCC(=O)N1CCC1(C)C(=O)Nc1ccc(Cl)c(Cl)c1 (stereo unspecified),x,x,x,x,-15,x
Cc1ccc(C)c(N(C(=O)CNC(=O)c2ccco2)C(C(=O)NC2CCCCC2)c2ccncc2)c1 (stereo unspecified),8%,-20%,35%,-5%,-8,-1%
CN(C)c1ccc(-n2c(CCC(=O)O)ccc2-c2ccccc2)cc1,x,x,x,u,12,x
Cc1ccc(C(=O)Nc2ccccc2-c2ccccc2)o1,9%,-2%,x,-14%,-67*,-10%
C[C@H](NC(=O)Nc1cccc(Br)c1)C(=O)O,19%,18%,33%,4%,-2,0%
O=C1CN(C(=O)COC(=O)c2ccc(Br)o2)c2ccccc2N1,0%,x,x,x,-102*,6%
COc1ccc(S(=O)(=O)N2CCN(CC(=O)Nc3ccc(Cl)c(C(F)(F)F)c3)CC2)cc1,x,x,x,13%,u,x
O=C(C=Cc1cccnc1)c1ccccc1,u,x,x,x,-25,x
COc1ccc(CN2C[C@H](COCc3ccccc3)Oc3cccc(Oc4ccc(C(C)C)cc4)c3S2(=O)=O)cc1,x,x,x,x,0,x
O=C(c1ccc(Cl)cc1)C1CCCN(Cc2ccc(Oc3ncccn3)cc2)C1 (stereo unspecified),11µM*,-12%,u,-6%,-37,-1%
O=C(c1ccc(CS(=O)c2ccccc2Cl)o1)N1CCN(c2cccc(C(F)(F)F)c2)CC1 (stereo unspecified),x,x,x,1%,-96*,x
Cc1occc1-c1nnc(SCC(=O)N2c3ccccc3CCc3ccccc32)n1C,-2%,7.4µM*,x,4%,-7,3%
CCN1C(=O)[C@@H]2[C@@H](c3ccc(-c4ccc(C(C)=O)cc4)c(OC)c3)N3CCC[C@@]3(C(=O)OC)[C@@H]2C1=O,-6%,10µM*,6.6µM*,u,-6,-3%
O=C(O)c1ccc(/C=N\Nc2ccc(S(=O)(=O)N3CCOCC3)cc2[N+](=O)[O-])cc1,7%,u,-1%,45µM*,-1,2%
COC(=O)C1(Cc2cc(-c3ccc(Cl)cc3)no2)CCN(C(=O)OC(C)(C)C)CC1,1µM*,-8%,65%,15%,-2,-20%
COc1ccc(Nc2cc3c(cn2)cc(-c2cccnc2)n3C)cn1,x,x,x,x,-18,x
Cc1ccc(CN2CCNC(=O)C2CC(=O)N(C)C2CCCCC2)o1 (stereo unspecified),11%,7%,-26%,u,-22,0%
COc1ccc(S(=O)(=O)N2CCC(C(=O)NCc3cccnc3)CC2)cc1Cl,13%,1%,30%,3%,u,2%
CCCCCn1c(=N)c(S(=O)(=O)c2ccc(Cl)cc2)cc2c(=O)n3cccc(C)c3nc21,u,1.9µM*,12%,4%,x,3%
CCOC(=O)C1CCN(S(=O)(=O)c2ccc3c(c2)CC(=O)N3)CC1,20%,12µM*,0%,5%,-15,3%

# Bioassay records from PubChem BioAssay.
